Inconclusive results are not listed. Some compounds were tested as several samples or in several runs, with calls that do not always agree. Calls of active or inactive are those of the source. The calls were made as follows, unless noted: active = hit-call score of the fitted dose curve at least 0.9, where 1 is the maximum; inconclusive = response in the unintended direction; inactive = score below 0.9.
How the values were obtained:
[1] = molecular target: Estrogen receptor (Homo sapiens) (UniProt P03372); assay: ATG_ERa_TRANS: Attagene TRANS-FACTORIAL HepG2 Assay for human Estrogen Receptor alpha (ERa) (AID 2282970); settings: HepG2 Attagene TRANS ERa GAL4 reporter, mRNA
Method in brief: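 After 24 h of compound treatment, RNA from HepG2 cells bearing transfected GAL4-UAS reporter constructs is converted to cDNA, amplified and fluorescently labelled. Capillary electrophoresis resolves the ERa-linked reporter; DMSO serves as negative control.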

[2] = molecular target: Steroid hormone receptor ERR1 (Homo sapiens) (UniProt P11474); assay: ATG_ERRa_TRANS: Attagene TRANS-FACTORIAL HepG2 Assay for human Estrogen-Related Receptor alpha (ERRa) (AID 2282971); settings: HepG2 Attagene TRANS reporter, ERRa transactivation
Method in brief: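 Transfected HepG2, 24 h dosing, ERRa-Gal4 chimera driving GAL4-UAS reporter. Readout: reporter mRNA via RT-PCR plus capillary electrophoresis (fluorescence). Positive direction vs DMSO control.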

[3] = molecular target: X-box-binding protein 1 (Homo sapiens) (UniProt P17861); assay: ATG_Xbp1_CIS: Attagene CIS-FACTORIAL HepG2 Assay for human X-box Binding Protein 1 (XBP1) (AID 2282972; active = hit-call score of the fitted dose curve at least 0.9, where 1 is the maximum; inactive = score below 0.9); settings: HepG2 XBP1 cis-element reporter, Attagene multiplex; actives raise or lower the signal
Method in brief: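 HepG2, transient MRTU transfection (cis-promoter driven), 24 h compound exposure. Total RNA → oligo(dT) RT → PCR → 6-FAM labeling → HpaI cut → CE. Bidirectional fit vs DMSO.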

[4] = molecular target: Bile acid receptor (Homo sapiens) (UniProt Q96RI1); assay: ATG_FXR_TRANS: Attagene TRANS-FACTORIAL HepG2 Assay for Farnesoid X Receptor (FXR) (AID 2282979); settings: HepG2 Attagene TRANS FXR-GAL4 reporter transcription;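 also: hits raise reporter mRNA above DMSO so AC50 marks FXR activation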
Method in brief: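 Read-out: fluorescent reporter transcripts quantified by capillary electrophoresis after RT-PCR of total RNA. Source cells were HepG2 transiently carrying chimeric NR-GAL4 plus GAL4-UAS reporter units, dosed 24 h. Activity fitted upward relative to DMSO baseline.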

[5] = molecular target: Oxysterols receptor LXR-alpha (Homo sapiens) (UniProt Q13133); assay: ATG_LXRa_TRANS: Attagene TRANS-FACTORIAL HepG2 Assay for human Liver X Receptor alpha (LXRa) (AID 2282980); settings: HepG2 Attagene TRANS reporter, LXRa transactivation
Method in brief: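 Read-out: reporter transcript levels by RT-PCR plus capillary electrophoresis, fluorescence intensity. Transiently transfected HepG2, exogenous NR-GAL4 chimera, GAL4-UAS reporters; 24 h compound exposure. Activity = increase over DMSO negative control.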

[6] = molecular target: Oxysterols receptor LXR-beta (Homo sapiens) (UniProt P55055); assay: ATG_LXRb_TRANS: Attagene TRANS-FACTORIAL HepG2 Assay for human Liver X Receptor beta (LXRb) (AID 2282981); settings: HepG2 Attagene TRANS GAL4-LXRb reporter, mRNA
Method in brief: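 HepG2 cells transiently transfected with multiple reporter transcription units carrying chimeric NR-Gal4 proteins acting on GAL4-UAS reporters; compound exposure 24 h. Reporter mRNA quantified by RT-PCR, 6-FAM labelling, HpaI digestion and capillary electrophoresis; gain of signal versus DMSO.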

[7] = molecular target: Nuclear receptor subfamily 4 group A member 2 (Homo sapiens) (UniProt P43354); assay: ATG_NURR1_TRANS: Attagene TRANS-FACTORIAL HepG2 Assay for human Nuclear Receptor Related Protein 1 (NURR1) (AID 2282985); settings: HepG2 Attagene TRANS reporter, mRNA readout
Method in brief: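 HepG2 cells transiently transfected with GAL4-UAS reporter units and chimeric NR-Gal4 constructs; chemical exposure 24 h. Reporter mRNA quantified by RT-PCR, fluorescent labelling and capillary electrophoresis; gain of signal fitted relative to DMSO baseline.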

[8] = molecular target: Transcriptional activator Myb (Homo sapiens) (UniProt P10242); assay: ATG_Myb_CIS: Attagene CIS-FACTORIAL HepG2 Assay for human Myeloblastosis (Myb) Proto-Oncogene Transcription Factor (AID 2282986; active = hit-call score of the fitted dose curve at least 0.9, where 1 is the maximum; inactive = score below 0.9); settings: HepG2 Attagene CIS-FACTORIAL Myb reporter transcription; actives raise or lower the signal
Method in brief: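 Reporter mRNA is quantified by RT-PCR and capillary electrophoresis 24 h after dosing HepG2 cells transfected with cis-regulated reporter units, which track endogenous transcription factor activity. Gain and loss of signal are fitted versus DMSO baseline.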

[9] = molecular target: Nuclear respiratory factor 1 (Homo sapiens) (UniProt Q16656); assay: ATG_NRF1_CIS: Attagene CIS-FACTORIAL HepG2 Assay for human Nuclear Respiratory Factor 1 (NRF1) Orphan Gene (AID 2282987; active = hit-call score of the fitted dose curve at least 0.9, where 1 is the maximum; inactive = score below 0.9); settings: HepG2 NRF1 cis-element reporter, Attagene multiplex; actives raise or lower the signal
Method in brief: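 Endogenous NRF1-driven reporter transcription in transfected HepG2 cells after 24 h treatment. Readout: RT-PCR products, 6-FAM labelled and resolved by capillary electrophoresis; changes fitted both directions relative to DMSO.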

[10] = ATG_NFI_CIS: Attagene CIS-FACTORIAL HepG2 Assay for human Nuclear Factor I (NFI) (AID 2282989; active = hit-call score of the fitted dose curve at least 0.9, where 1 is the maximum; inactive = score below 0.9); settings: HepG2 cis-regulatory reporter, NFI response element transcription; actives raise or lower the signal
Method in brief: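 HepG2, transient MRTU, 24 h exposure; RNA→cDNA→PCR→FAM label→HpaI→CE fluorescence. Bidirectional fit, DMSO = baseline.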

[11] = molecular target: Myc proto-oncogene protein (Homo sapiens) (UniProt P01106); assay: ATG_Myc_CIS: Attagene CIS-FACTORIAL HepG2 Assay for human Myelocytomatosis (Myc) Proto-Oncogene Transcription Factor (AID 2282990; active = hit-call score of the fitted dose curve at least 0.9, where 1 is the maximum; inactive = score below 0.9); settings: HepG2, Attagene cis-reporter transcription factor activity; actives raise or lower the signal
Method in brief: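 Multiplexed cis-reporter transcription in HepG2 cells after 24 h chemical treatment. Reporter mRNA measured by RT-PCR and capillary electrophoresis fluorescence; activity fitted bidirectionally against DMSO control.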

[12] = ATG_M_19_TRANS: Attagene TRANS-FACTORIAL HepG2 Assay for M19 Transcription Factor (Internal Marker) (AID 2282974); settings: HepG2 Attagene TRANS-FACTORIAL M19 internal marker reporter
Method in brief: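 Background-control readout: after 24 h chemical exposure of transfected HepG2 carrying GAL4-driven reporter units, RNA was reverse-transcribed, amplified, fluorescently labeled and sized by capillary electrophoresis; gain-of-signal fit against DMSO.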

[13] = molecular target: Androgen receptor (Homo sapiens) (UniProt P10275); assay: ATG_AR_TRANS: Attagene TRANS-FACTORIAL HepG2 Assay for human Androgen Receptor (AR) (AID 2282973); settings: HepG2 Attagene TRANS-FACTORIAL AR reporter transcription
Method in brief: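 Readout is reporter transcript abundance, quantified by fluorescent RT-PCR products separated on capillary electrophoresis. Human HepG2 liver cells carried transiently transfected NR-Gal4 chimera plus GAL4-UAS reporter constructs and were dosed for 24 h; activity scored upward versus DMSO.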

[14] = molecular target: Hepatocyte nuclear factor 4-alpha (Homo sapiens) (UniProt P41235); assay: ATG_HNF4a_TRANS: Attagene TRANS-FACTORIAL HepG2 Assay for human Hepatocyte Nuclear Factor 4 alpha (HNF4a) (AID 2282982); settings: HepG2 HNF4a transactivation reporter, mRNA readout
Method in brief: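 HepG2 cells transiently transfected with multiplexed GAL4-UAS reporter units responsive to chimeric NR-GAL4 proteins; compound exposure 24 h. Reporter mRNA quantified by RT-PCR, 6-FAM labelling, HpaI digestion and capillary electrophoresis; gain of signal versus DMSO baseline.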

[15] = ATG_M_32_TRANS: Attagene TRANS-FACTORIAL HepG2 Assay for M32 Transcription Factor (Internal Marker) (AID 2282984); settings: HepG2 Attagene TRANS M32 internal marker reporter;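 also: transcript level of a background control reporter unit measured by RT-PCR and capillary electrophoresis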
Method in brief: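 HepG2 cells transiently transfected with multiple GAL4-UAS reporter transcription units, dosed for 24 hours; reporter mRNA quantified by RT-PCR, 6-FAM primer extension, HpaI digestion and capillary electrophoresis. Gain-of-signal fitted versus DMSO baseline; internal background-control marker.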

[16] = ATG_GAL4_TRANS: Attagene TRANS-FACTORIAL HepG2 Assay for GAL4 (Internal Marker) (AID 2282976); settings: HepG2 Attagene TRANS GAL4 internal marker reporter
Method in brief: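 RT-PCR/capillary electrophoresis readout of reporter mRNA. HepG2, transient MRTU transfection (GAL4-UAS reporters), 24 h compound exposure. Background-control endpoint, positive direction vs DMSO baseline.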

[17] = ATG_M_06_TRANS: Attagene TRANS-FACTORIAL HepG2 Assay for M06 Transcription Factor (Internal Marker) (AID 2282983); settings: HepG2 Attagene TRANS M06 internal marker reporter
Method in brief: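 After a 24 h chemical treatment of transfected HepG2, RNA underwent DNase I treatment, reverse transcription and reporter-specific PCR; labelled, HpaI-digested products were sized by capillary electrophoresis. Signal increase relative to DMSO defined activity.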

[18] = molecular target: Glucocorticoid receptor (Homo sapiens) (UniProt P04150); assay: ATG_GR_TRANS: Attagene TRANS-FACTORIAL HepG2 Assay for human Glucocorticoid Receptor (GR) (AID 2282978); settings: HepG2 Attagene TRANS GR reporter, mRNA transcription;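 also: activators score as hits since higher reporter transcript over DMSO is fitted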
Method in brief: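 Readout is reporter transcript from a chimeric GR-Gal4 acting on GAL4-UAS in transfected human HepG2 liver cells after 24 h exposure, quantified by RT-PCR and capillary electrophoresis. Activation fitted upward against DMSO.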

Measured: AC50

Hepatocyte nuclear factor 4-alpha (Homo sapiens), sequence (P41235 whole entry, looked up, the tested form may be a part): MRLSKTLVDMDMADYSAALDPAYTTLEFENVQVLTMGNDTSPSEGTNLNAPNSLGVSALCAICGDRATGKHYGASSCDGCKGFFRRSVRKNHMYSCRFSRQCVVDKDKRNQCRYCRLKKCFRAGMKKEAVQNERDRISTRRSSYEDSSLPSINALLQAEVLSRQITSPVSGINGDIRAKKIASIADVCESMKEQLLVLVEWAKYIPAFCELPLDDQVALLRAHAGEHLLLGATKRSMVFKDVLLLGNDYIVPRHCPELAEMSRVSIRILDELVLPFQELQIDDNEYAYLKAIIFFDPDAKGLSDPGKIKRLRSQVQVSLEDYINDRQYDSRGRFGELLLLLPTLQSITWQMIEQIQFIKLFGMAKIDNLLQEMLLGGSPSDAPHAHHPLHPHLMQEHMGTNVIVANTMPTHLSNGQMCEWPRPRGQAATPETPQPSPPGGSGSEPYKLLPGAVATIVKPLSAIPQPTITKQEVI
Nuclear receptor subfamily 4 group A member 2 (Homo sapiens), sequence (P43354 whole entry, looked up, the tested form may be a part): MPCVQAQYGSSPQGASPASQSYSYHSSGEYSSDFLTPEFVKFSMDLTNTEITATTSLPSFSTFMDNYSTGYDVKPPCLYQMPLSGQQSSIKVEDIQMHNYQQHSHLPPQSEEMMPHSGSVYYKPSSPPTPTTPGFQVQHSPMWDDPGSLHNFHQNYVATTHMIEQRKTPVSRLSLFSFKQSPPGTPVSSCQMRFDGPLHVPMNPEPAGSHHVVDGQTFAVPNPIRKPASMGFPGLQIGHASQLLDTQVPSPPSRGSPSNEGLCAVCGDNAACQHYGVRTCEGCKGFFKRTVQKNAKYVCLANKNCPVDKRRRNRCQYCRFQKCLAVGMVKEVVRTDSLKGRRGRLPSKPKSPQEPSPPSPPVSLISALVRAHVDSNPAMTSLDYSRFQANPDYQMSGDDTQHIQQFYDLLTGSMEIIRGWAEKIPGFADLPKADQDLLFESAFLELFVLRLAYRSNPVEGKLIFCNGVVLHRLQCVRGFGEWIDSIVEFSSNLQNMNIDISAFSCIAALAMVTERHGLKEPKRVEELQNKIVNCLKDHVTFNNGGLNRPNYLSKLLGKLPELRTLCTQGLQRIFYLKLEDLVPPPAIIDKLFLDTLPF
Transcriptional activator Myb (Homo sapiens), sequence (P10242 whole entry, looked up): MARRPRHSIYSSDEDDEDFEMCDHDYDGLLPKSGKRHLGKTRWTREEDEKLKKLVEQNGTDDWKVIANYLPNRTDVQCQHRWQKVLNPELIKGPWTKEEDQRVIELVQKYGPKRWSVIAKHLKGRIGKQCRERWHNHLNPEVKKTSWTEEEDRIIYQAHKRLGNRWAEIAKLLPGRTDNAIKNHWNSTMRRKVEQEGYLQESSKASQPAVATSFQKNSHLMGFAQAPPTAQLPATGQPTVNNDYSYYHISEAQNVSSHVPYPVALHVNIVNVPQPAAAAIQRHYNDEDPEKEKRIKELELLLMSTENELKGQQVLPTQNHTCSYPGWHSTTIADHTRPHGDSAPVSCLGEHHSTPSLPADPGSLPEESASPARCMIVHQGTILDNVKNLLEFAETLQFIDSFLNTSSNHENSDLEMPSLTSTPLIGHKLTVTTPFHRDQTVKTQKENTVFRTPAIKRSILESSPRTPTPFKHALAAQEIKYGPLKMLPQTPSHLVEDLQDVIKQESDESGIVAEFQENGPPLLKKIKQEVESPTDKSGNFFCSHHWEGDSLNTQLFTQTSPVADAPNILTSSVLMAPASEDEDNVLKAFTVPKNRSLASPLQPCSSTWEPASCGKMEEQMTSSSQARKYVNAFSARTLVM
X-box-binding protein 1 (Homo sapiens), sequence (P17861 whole entry, looked up): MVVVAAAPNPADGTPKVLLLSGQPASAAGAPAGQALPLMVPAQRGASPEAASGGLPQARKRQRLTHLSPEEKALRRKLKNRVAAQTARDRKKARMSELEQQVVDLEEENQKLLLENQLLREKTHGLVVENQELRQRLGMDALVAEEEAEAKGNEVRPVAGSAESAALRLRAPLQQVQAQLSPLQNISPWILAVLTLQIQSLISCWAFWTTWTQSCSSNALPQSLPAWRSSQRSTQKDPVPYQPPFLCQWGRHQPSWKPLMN
Myc proto-oncogene protein (Homo sapiens), sequence (P01106 whole entry, looked up): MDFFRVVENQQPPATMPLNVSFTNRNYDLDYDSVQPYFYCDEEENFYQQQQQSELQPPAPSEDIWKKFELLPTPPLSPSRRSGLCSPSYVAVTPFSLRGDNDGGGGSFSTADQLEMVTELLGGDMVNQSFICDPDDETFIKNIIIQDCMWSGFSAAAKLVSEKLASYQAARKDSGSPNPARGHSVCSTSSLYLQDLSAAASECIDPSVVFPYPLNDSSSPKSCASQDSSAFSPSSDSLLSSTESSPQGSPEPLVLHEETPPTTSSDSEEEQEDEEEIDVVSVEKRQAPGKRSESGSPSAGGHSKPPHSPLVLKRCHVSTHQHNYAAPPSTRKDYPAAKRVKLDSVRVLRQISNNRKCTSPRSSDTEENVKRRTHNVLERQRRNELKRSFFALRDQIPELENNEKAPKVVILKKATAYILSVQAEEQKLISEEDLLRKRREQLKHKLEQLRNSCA
Bile acid receptor (Homo sapiens), sequence (Q96RI1 whole entry, looked up, the tested form may be a part): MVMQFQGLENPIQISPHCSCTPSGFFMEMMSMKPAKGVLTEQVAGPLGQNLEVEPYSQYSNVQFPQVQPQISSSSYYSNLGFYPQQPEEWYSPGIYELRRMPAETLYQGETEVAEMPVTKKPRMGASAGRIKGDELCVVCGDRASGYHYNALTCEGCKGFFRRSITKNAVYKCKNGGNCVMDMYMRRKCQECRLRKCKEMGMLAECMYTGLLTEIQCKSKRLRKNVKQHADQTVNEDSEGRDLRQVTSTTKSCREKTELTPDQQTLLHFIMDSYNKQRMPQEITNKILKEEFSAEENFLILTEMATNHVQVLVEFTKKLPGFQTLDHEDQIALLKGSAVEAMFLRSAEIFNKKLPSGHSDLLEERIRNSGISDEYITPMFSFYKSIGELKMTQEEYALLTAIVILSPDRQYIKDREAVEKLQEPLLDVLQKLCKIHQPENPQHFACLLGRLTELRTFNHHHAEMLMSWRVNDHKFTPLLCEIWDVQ
Glucocorticoid receptor (Homo sapiens), sequence (P04150 whole entry, looked up, the tested form may be a part): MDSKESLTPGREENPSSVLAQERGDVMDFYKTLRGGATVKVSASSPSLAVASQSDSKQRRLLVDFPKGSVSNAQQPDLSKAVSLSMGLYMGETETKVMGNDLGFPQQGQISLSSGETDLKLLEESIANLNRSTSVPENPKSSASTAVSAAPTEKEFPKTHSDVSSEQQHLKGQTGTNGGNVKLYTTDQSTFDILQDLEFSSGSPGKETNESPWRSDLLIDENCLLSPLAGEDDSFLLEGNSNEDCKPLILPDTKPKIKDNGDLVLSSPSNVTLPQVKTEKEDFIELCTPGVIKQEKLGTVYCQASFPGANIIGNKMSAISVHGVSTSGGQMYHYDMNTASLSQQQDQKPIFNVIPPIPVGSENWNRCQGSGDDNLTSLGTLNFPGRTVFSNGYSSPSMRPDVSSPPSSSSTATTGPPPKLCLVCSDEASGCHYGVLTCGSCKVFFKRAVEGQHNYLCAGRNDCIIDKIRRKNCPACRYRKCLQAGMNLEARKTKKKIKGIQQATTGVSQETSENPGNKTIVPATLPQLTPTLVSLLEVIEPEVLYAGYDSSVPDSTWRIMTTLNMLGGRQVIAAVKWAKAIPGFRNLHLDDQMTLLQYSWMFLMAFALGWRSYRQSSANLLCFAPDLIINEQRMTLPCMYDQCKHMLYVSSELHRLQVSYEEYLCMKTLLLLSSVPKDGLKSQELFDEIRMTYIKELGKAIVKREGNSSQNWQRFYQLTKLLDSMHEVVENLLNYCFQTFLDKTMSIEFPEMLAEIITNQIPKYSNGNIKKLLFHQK
Nuclear respiratory factor 1 (Homo sapiens), sequence (Q16656 whole entry, looked up): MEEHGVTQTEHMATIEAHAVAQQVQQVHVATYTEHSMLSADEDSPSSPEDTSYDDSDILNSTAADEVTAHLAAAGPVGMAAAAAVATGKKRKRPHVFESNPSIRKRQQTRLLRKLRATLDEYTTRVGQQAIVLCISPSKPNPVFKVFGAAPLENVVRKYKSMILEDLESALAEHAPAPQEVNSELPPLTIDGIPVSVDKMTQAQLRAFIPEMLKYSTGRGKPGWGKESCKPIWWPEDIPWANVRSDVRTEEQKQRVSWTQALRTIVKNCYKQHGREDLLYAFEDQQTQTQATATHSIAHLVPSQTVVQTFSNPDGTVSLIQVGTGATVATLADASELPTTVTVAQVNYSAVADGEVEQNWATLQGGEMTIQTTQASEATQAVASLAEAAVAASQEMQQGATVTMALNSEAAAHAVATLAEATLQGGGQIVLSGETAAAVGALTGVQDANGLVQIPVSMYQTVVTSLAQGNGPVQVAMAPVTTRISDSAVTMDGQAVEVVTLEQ
Oxysterols receptor LXR-alpha (Homo sapiens), sequence (Q13133 whole entry, looked up, the tested form may be a part): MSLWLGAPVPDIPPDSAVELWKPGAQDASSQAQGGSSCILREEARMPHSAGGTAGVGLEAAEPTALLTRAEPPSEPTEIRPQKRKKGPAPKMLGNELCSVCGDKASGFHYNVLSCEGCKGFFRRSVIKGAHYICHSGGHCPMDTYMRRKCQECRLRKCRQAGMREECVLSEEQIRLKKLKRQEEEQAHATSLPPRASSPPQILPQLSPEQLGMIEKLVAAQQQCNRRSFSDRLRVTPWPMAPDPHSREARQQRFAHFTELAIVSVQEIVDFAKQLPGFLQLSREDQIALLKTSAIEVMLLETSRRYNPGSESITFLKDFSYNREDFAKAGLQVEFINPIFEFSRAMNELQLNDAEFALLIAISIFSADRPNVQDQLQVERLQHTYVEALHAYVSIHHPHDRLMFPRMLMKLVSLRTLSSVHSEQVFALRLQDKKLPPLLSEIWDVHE

C=C(C)[C@@H]1CC=C(C=O)CC1
inactive: [1] | [2] | [3] | [4] | [5] | [6] | [7] | [8] | [9] | [10] | [11]

c1ccc(-c2cccc(-c3ccccc3)c2)cc1
inactive: [3] | [12] | [4] | [5] | [6] | [8] | [9] | [10]
active: [1] 27.3 µM | [7] 27.8 µM

O=C(CCl)Nc1ccccc1
inactive: [1] | [13] | [5] | [6] | [14] | [15] | [7] | [11]
active: [3] 22 µM | [8] 100 µM | [9] 35.2 µM | [10] 26.9 µM

OC(c1ccc(Cl)cc1)(c1ccc(Cl)cc1)c1cccnc1
inactive: [1] | [3] | [13] | [12] | [16] | [4] | [14] | [17] | [7] | [9] | [10] | [11]

O=NN1CCCCCC1
inactive: [1] | [3] | [13] | [16] | [18] | [4] | [6] | [14] | [17] | [15] | [7] | [8] | [9] | [10] | [11]

CCC[CH2][Sn]([Cl])([Cl])[CH2]CCC
active: [1] 1.86 µM | [3] 1.2 µM | [10] 0.458 µM
inactive: [12] | [4] | [14] | [8] | [11]

C[N+](C)(C)Cc1ccccc1
inactive: [1] | [3] | [12] | [16] | [4] | [5] | [6] | [14] | [15] | [8] | [9] | [10] | [11]

CCCCCCCCCCCCCl
inactive: [1] | [3] | [12] | [18] | [6] | [15] | [8] | [9] | [10] | [11]

CCCCN(CCCC)C(=S)[S-].CCCCN(CCCC)C(=S)[S-].[Ni+2]
inactive: [1] | [3] | [12] | [16] | [6] | [14] | [17] | [15] | [9] | [10] | [11]

CN(C)CCN(C)C
inactive: [1] | [3] | [12] | [18] | [4] | [6] | [14] | [15] | [7] | [8] | [9] | [10] | [11]

— PubChem BioAssay (EPA / NIEHS)
